# From PubChem BioAssay
# HT1080-NT tox: qHTS for induction of synthetic lethality in tumor cells producing 2HG: qHTS for the HT-1080-NT fibrosarcoma cell line | hit rate 1.6% among 360,000 | Potency, µM (series often up to 46.1 µM), for inactives: at the highest dose activity, negative = less viability, actives largely listed as cytotoxic | HT-1080-NT fibrosarcoma viability, CellTiter-Glo ATP luminescence, 48 h | AID 686970, 2013;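 further: NT is the 2HG producing partner of a matched IDH1 knockdown line; potency means the concentration at half of the fitted maximal effect; 0% = DMSO-treated cells and -100% = media-only wells without cells; nearly all actives have a fitted effect of over 55% in size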
#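 HT-1080-NT fibrosarcoma cells (2HG-overproducing), 750 cells/well in RPMI with 5% FBS, dosed after 2 h and incubated 48 h at 37C. CellTiter-Glo luminescence normalized to DMSO and no-cell wells; concentration-response curves fitted and classed.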
# HT1080 IDH1KD tx: qHTS for induction of synthetic lethality in tumor cells producing 2HG: qHTS for the HT-1080-IDH1KD cell line. HT-1080 IDH1 knockdown viability, ATP luminescence, 48 h. hit rate 2% among 360,000. Potency, µM (highest dose often 46.1 µM), for inactives: top-dose activity, negative = toxicity, hits mostly cytotoxic;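 further: potency means the concentration at half of the fitted maximal effect; 0% = DMSO wells and -100% = cell-free medium wells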
#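 Knockdown cells (IDH1KD HT-1080) received compounds 2 h after plating at 750 cells/well and were kept 48 h at 37 °C in 5% FBS RPMI. A CellTiter-Glo luminescence read gave % activity for curve fitting.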
# TDP1 cell CPT: qHTS for Inhibitors of human tyrosyl-DNA phosphodiesterase 1 (TDP1): qHTS in cells in presence of CPT | Potency, µM (highest dose often 46.2 µM), inactives show at the top dose activity change, negative = growth inhibition, usual class: inhibitors | chicken DT40 Tdp1-/-;hTDP1 cells + 20 nM CPT, ATP luminescence, 48 h | AID 686979, 2013 | hit rate 12% among 420,000; further: potency means the concentration at half of the fitted maximal effect; nearly all actives have a fitted effect of over 55% in size
#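 Cell growth measured by CellTiter-Glo luminescence after a minimum 48 h, 37 C compound exposure with 20 nM CPT in Tdp1-knockout DT40 cells stably expressing hTDP1, seeded 400/well; qHTS titration format.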
# IL-1B inflam inh: qHTS for Inhibitors of Inflammasome Signaling: IL-1-beta AlphaLISA Primary Screen. THP-1 LPS/ATP IL-1B secretion, AlphaLISA, 16 h; hits give low values. activity change, % at 57.5 µM. hit rate 4.7% among 360,000. AID 743279, 2014; in the data active means activity change below about -50%; inconclusive means mostly about -30% to -49%
#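 THP-1 cells pretreated 1 hr with compounds (up to 57.5 uM final), then stimulated with LPS (250 ng/mL final) plus ATP (1.25 mM final); secreted IL-1B measured by AlphaLISA after 16 hr, decreased signal indicating inhibition.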
# DT40 TDP1 no CPT: qHTS for Inhibitors of human tyrosyl-DNA phosphodiesterase 1 (TDP1): qHTS in cells in absence of CPT. DT40 Tdp1-/- hTDP1 cells, no CPT, ATP luminescence, 48 h. Potency, µM (highest dose often 46.2 µM), for inactives: top-dose activity change, negative = growth inhibition, hits mostly inhibitors. hit rate 15% among 420,000. AID 686978, 2013; further: potency means the concentration at half of the fitted maximal effect; nearly all actives have a fitted effect of over 55% in size
#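 Luminescent ATP content (CellTiter-Glo) served as the growth readout. Knockout chicken DT40 cells expressing human TDP1 were exposed to compounds without camptothecin for a minimum 48 hr at 37 °C.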
# An asterisk follows results filed as active; ? = inconclusive; nt = no result shown; [ ] = dose if it differs, or a comment. A selection: hits, their analogues and other compounds. The true share with any hit is near 19%. Unless noted, the call rests on the fitted dose curve; in most records, active means well fitted curve in the direction sought with a large enough effect; inconclusive means small, poorly fitted or top-dose-only effect, or another doubt; inactive means no such curve, though single readings can be large; an effect the other way counts as inactive or inconclusive. Unless noted, on the % scale 0 is the no-effect control and ±100 the full control effect.
SMILES,HT1080-NT tox,HT1080 IDH1KD tx,TDP1 cell CPT,IL-1B inflam inh,DT40 TDP1 no CPT
c1ccc(-n2ncc3c(NC4CCCCCC4)ncnc32)cc1,-1%,-1%,?,-53*,?
CN(C)CCCN(C(=O)c1ccc([N+](=O)[O-])s1)c1nc2cc3c(cc2s1)OCCO3,-2%,-2%,2.9µM*,-96*,3.3µM*
O=C(/C=C/c1ccc(Br)o1)NC(c1ccccc1)c1ccccc1,-20%,-24%,9.2µM*,?,?
CCN1CCn2c3c(c4cc(Cl)ccc42)CCCC31 (stereo unspecified),-29%,?,?,-10,?
COc1ccccc1NS(=O)(=O)c1cccc(C(=O)N/N=C/c2ccc([N+](=O)[O-])o2)c1,?,?,3.7µM*,-92*,2.9µM*
O=C(NCCc1ccccc1)c1cc(=O)[nH]c2ccccc12,27%,4%,5%,-7,-1%
CN1c2ccccc2SC2C(c3ccccc3)=NOC21 (stereo unspecified),13%,-11%,-3%,-3,-14%
CC(C(=O)Nc1cccc([N+](=O)[O-])c1)n1nnc2ccccc21 (stereo unspecified),-2%,-13%,-15%,-9,-24%
COc1cc2nc(CCNCc3ccccc3)nc(NC3CCN(C)CC3)c2cc1OC,?,?,5.6µM*,nt,5µM*
CCOC(=O)C(CC)Sc1ccc2nnc(-c3ccc(F)cc3)n2n1 (stereo unspecified),nt,nt,20µM*,nt,?
O=C(O)c1ccc(NC(=O)c2cn(-c3ccccc3)nc2-c2cccc(Cl)c2)cc1,?,?,?,21,3.7µM*
CCn1cc(C(=O)Nc2ccc(C)cc2[N+](=O)[O-])c(C)n1,16%,13%,-5%,?,-2%
CCOC(=O)c1oc2nc(CC(C)C)c3c(c2c1N)CCC3,18%,14%,?,?,15µM*
O=C(O)CC(c1cccc2ccccc12)n1cccc1 (stereo unspecified),13%,8%,-3%,17,-6%
C=CCCN(Cc1ccccc1)S(=O)(=O)c1cc(Br)ccc1Br,-19%,-23%,?,16,15µM*
COCCn1c(SCc2cccc([N+](=O)[O-])c2)nc2ccccc2c1=O,-27%,?,?,?,?
COc1cc(/C=C2\C=CC(=O)O2)cc(OC)c1,0%,-2%,2%,?,-22%
COC(=O)C1C(=O)C2=C(CC1C)NC(C)=C(C(=O)OC(C)C)C2c1ccc(C)o1 (stereo unspecified),0%,0%,-10%,6,-1%
CC1CN(C=O)CC(C)N1CCN1C(C)CN(C=O)CC1C (stereo unspecified),-2%,-1%,7%,4,-2%
COCC(=O)c1[nH]c2ccccc2c1C,-6%,1%,26µM*,17,?
C[C@H](CO)N1C[C@H](C)[C@@H](CN(C)C(=O)NC2CCCCC2)Oc2ccc(NC(=O)Cc3ccccc3)cc2C1=O,7%,1%,-10%,-4,-6%
Cc1ccc(C)c(CN2C(=O)c3ccccc3S(=O)c3ccc(C(=O)N4CCN(c5ccccc5F)CC4)cc32)c1 (stereo unspecified),nt,nt,5.8µM*,nt,1.8µM*
Fc1ccccc1CNCCC(Cc1ccccc1)c1ccc2c(c1)OCO2 (stereo unspecified),16µM*,?,?,-98*,?
COc1cc(OC)c(C(=O)O/N=C(\N)c2ccc(C)cc2)cc1OC,-8%,-4%,?,?,?
CC(=O)c1ccc(OCCCC(=O)N(CCC2=CCCCC2)c2c(N)n(Cc3ccccc3)c(=O)[nH]c2=O)cc1,4%,1%,1%,-4,-10%
SMILES,HT1080-NT tox,HT1080 IDH1KD tx,TDP1 cell CPT,IL-1B inflam inh,DT40 TDP1 no CPT
CC1CN(c2ccccn2)C(C)CN1C(=S)Nc1ccccc1 (stereo unspecified),11%,23%,-1%,-7,-1%
CN(Cc1ccco1)C(=O)CN1C(=O)NC(c2ccccc2)(c2ccccc2)C1=O,-2%,-1%,-30%,-6,-26%
Cc1ccc(C(=O)c2sc(Nc3ccc(F)cc3)nc2N)c(C)c1,nt,nt,13µM*,nt,15µM*
C/C(=N\NC(N)=S)C1(C)CCCCC1,12%,13%,?,-2,13µM*
COc1cccc(NC(=O)C2(C)CCN2CCc2ccccc2)c1 (stereo unspecified),8%,-4%,23µM*,17,?
Cc1ccc(C)c(N2CCN(S(=O)(=O)c3cc(C(=O)Nc4ccccc4C(F)(F)F)ccc3F)CC2)c1,nt,nt,12µM*,nt,13µM*
CN1CCN(C(=O)c2ccc3c(c2)N(Cc2ccc(Cl)cc2)C(=O)c2ccccc2S3(=O)=O)CC1,nt,nt,-29%,nt,?
CN(C)c1ccc(C#Cc2ccc3cc(CCCO)oc(=O)c3c2)cc1,1%,-1%,?,42,-27%
Cc1ccc(C2C(C#N)=C(N)Oc3cc(C)oc(=O)c32)o1 (stereo unspecified),-28%,?,18µM*,-5,18µM*
COc1ccccc1NC(=S)N(CCCN1CCOCC1)Cc1cn(C)c2ccccc12,1%,2%,15µM*,-8,16µM*
N#C/C(=C/c1ccc2c(c1)OCO2)C(=O)Nc1ccc(O)cc1,-30%,-29%,7.3µM*,-21,12µM*
O=C(c1cc(-c2ccccc2Cl)on1)N1CCN(C(=O)c2ccco2)CC1,13%,0%,-10%,-29,-13%
O=C(Nc1nc(-c2cccnc2)cs1)c1ccc([N+](=O)[O-])cc1,-12%,10%,?,0,-28%
Cc1ccc(C(=O)NCc2ccncc2)cc1S(=O)(=O)Nc1cccc(C)c1C,-11%,-5%,-10%,6,5%
Cc1[nH]c2ccc(C(=O)N3CCCC3)cc2c1C,0%,0%,20%,-8,-1%
COc1ccc(CNC(=O)CC[C@H]2O[C@@H](n3cc(C)c(=O)[nH]c3=O)C[C@@H]2O)cc1,21%,20%,-1%,-8,19%
Cc1cccc(C)c1NC(=O)C(c1ccnc2ccccc12)N1CCN(C)CC1 (stereo unspecified),2%,-1%,?,31,18µM*
Cc1ccc(C(=O)N2CCOc3ccc(CN4CCN(Cc5ccccn5)CC4)cc3C2)cc1,nt,nt,-1%[9.04 µM],nt,-22%
COc1ccc(-c2c(C3=CCCCC3)oc3ccc(-c4ccc5c(c4)OCO5)cc23)cn1,9%,5%,?,-12,15µM*
CCOc1cc(N2CCOCC2)c(OCC)cc1NC(=O)Cc1ccccc1OC,-25%,-27%,16µM*,-12,18µM*
